# Pf Dd2 growth: qHTS Primary assay for Inhibitors of Plasmodium falciparum Dd2 growth in vitro; P. falciparum Dd2 growth, SYBR Green, 72 h; Potency, µM (titrated, usually from 28.9 µM), without a hit: at the highest dose activity, negative = inhibition, actives largely listed as inhibitors; actives 4.3% (n = 120,000); AID 1347417, 2020; active = well fitted inhibition curve with a large enough effect;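 note: plate controls were DMSO vehicle for no effect and reference drug for full effect; nearly all actives have a fitted effect of over 65% in size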
#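 Readout: SYBR Green fluorescence, 485 nm excitation, 535 nm emission, after ~16 h lysis at 37C. Before that, Dd2-infected red cells (2.5% hematocrit) grew 72 h with compound, 29 uM top final concentration.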
# An asterisk follows results filed as active; i = inactive; [ ] = remark or other dose. This is one part of a sample in which hits are shown more often than they occur. Potency is the fitted concentration of half-maximal effect.
SMILES,Pf Dd2 growth
CC(=O)N1CCCN(Cc2nc3c(n2Cc2ccccc2)C(=O)N(CC2CC2)CCN3)CC1,-17.1%
COc1ccc(Nc2ncc(C(=O)N3CCN(c4ccc(OC)cc4)CC3)c3ccccc23)cc1,i
COc1ccc(-c2noc(-c3cccn3CC(=O)Nc3ccc(F)c(F)c3)n2)cc1F,2.82µM*
Cc1ccc(S(=O)(=O)Nc2nc3n(n2)C(c2ccc(F)cc2)C=C(c2ccccc2)N3)cc1 (stereo not drawn),-29.7%
CCN1CCN(c2ncnc3c2cnn3-c2ccc(F)cc2)CC1,7.3%
COc1ccc(Cl)cc1-n1c(/C=C/c2cccc3ccccc23)nc2ccccc2c1=O,9.2%
COc1cc(-c2ccno2)ccc1S(=O)(=O)N1CCN(c2ccccc2F)CC1,18.3%
O=C1c2[nH]nc(-c3ccccc3O)c2C(c2ccccc2F)N1Cc1ccncc1 (stereo not drawn),19.4%
CCOc1ccc(C(=O)c2cn(CC(=O)Nc3ccc4c(c3)OCCO4)c3ccc(OC)cc3c2=O)cc1,-21.9%
Cc1ccc(C)c(Nc2nn3c(=O)c4ccc(C(=O)NCCc5ccccc5)cc4nc3s2)c1,6.4%
CC[C@H]1CN(C(=O)Nc2cccc(OC)c2)CC[C@H]1CC(=O)N1CCC(C(=O)OC)CC1,-29.1%
Oc1c(C(c2ccc(Cl)cc2)N2CCOCC2)sc2nc(-c3ccco3)nn12 (stereo not drawn),3.5%
CCOC(=O)c1ccc(N2C(=O)c3[nH]nc(-c4ccc(OC)cc4)c3C2c2ccccc2Cl)cc1 (stereo not drawn),-7.5%
COc1cccc(C(=O)NC2CC(=O)N(c3ccc4c(c3)OCCO4)C2)c1OC (stereo not drawn),0.5%
O=C(NC1CCN(Cc2ccccc2)CC1)c1cc2c(s1)CN(C1CCCC1)C2,7.08µM*
Cc1cccc(OCC(=O)Nc2nc3c(s2)CC(C(C)(C)C)CC3)c1C (stereo not drawn),16.2%
COc1ccc(-c2noc(CCC(=O)Nc3cccc(C)c3C)n2)cc1OC,17.5%
Cc1ccc2sc(N(CCCN(C)C)C(=O)c3ccco3)nc2c1C,8.91µM*
COc1ccccc1NC(=O)c1sc2nc3c(cc2c1N)CCCCCC3,i
Cc1ccc(-n2ncc(C(=O)NCc3cccs3)c2C2CCN(C(=O)OC(C)(C)C)CC2)c(C)c1,11.2µM*
CC(O)c1cc2n(n1)CCN(Cc1ccc(CN(C)S(C)(=O)=O)o1)C2 (stereo not drawn),-8.7%
CCOc1ccc(CCNC(=O)Cn2cccc2-c2nc(-c3ccccc3)no2)cc1OCC,3.1%
CCCNC(=O)[C@@H]1Cc2c[nH]c3cccc(c23)[C@H](CC(C)C)N1,i
Cc1ccc(Nc2nnc(-c3ccc(C)c(S(=O)(=O)N4CCN(C)CC4)c3)c3ccccc23)c(C)c1,7.94µM*
FC(F)(F)c1cc(-c2ccccc2)nc2cc(-c3ccc(Br)cc3)nn12,12.0%
SMILES,Pf Dd2 growth
C[C@@H](NC(=O)C1CC1)c1onc(-c2ccc(F)cc2)c1C(=O)O,20.2%[44.1 µM]
O=C(Nc1ccc(F)cc1F)N1C[C@@H](F)[C@@H](OCc2nc3ccccc3o2)C1,-13.4%[44.1 µM]
Cc1cccc(N2CCN(C(=O)CCc3c(C)nc4c(c3C)c(=O)n(C)c(=O)n4C)CC2)c1C,20.4%
CCc1ccc(S(=O)(=O)c2nnn3c2nc(N2CCC(C(N)=O)CC2)c2cc(Cl)ccc23)cc1,i
O=C(NCc1nnc2ccc(-c3ccc(Cl)cc3)nn12)c1cccc(Cl)c1,i
O=C(c1ccc2c(c1)OCO2)N1CCC12Cc1ccccc1NC2=O (stereo not drawn),-2.8%[44.1 µM]
Oc1ccccc1-c1cnc2n[nH]c(-c3ccc4c(c3)OCO4)c2n1,11.2µM*
COc1ccc(C)cc1Nc1nc2c(S(=O)(=O)c3cccc(Cl)c3)nnn2c2ccsc12,0.6%
COc1cc(/C=C(\C#N)c2nc3ccc(C)cc3[nH]2)ccc1OCc1ccc(C)cc1,2.82µM*
Cc1ccc(NS(=O)(=O)c2ccc(-n3cccn3)cc2)c(Br)c1,7.4%
COc1ccc(OC)c([C@@H]2Nc3ccc(C(=O)O)cc3[C@@H]3C=CC[C@@H]32)c1,12.1%
COc1ccc(-c2noc(-c3cccn3CC(=O)NC3CCCC3)n2)cc1F,i
O=C(c1ccc(Cl)cc1)N1CCC(N2CCOCC2=O)CC1,8.2%
CCOc1cc(C(=O)N2CCC(Cc3nc(-c4cnccn4)no3)CC2)cc(OCC)c1OCC,i
CC(C)NC(=O)N1CCNc2cnc(Nc3cccc(F)c3)nc2C1,-7.1%[44.1 µM]
CCC1=C(C(=O)OC)C(c2ccccc2)N2C(CC(=O)NCC3CC3)=CSC2=N1 (stereo not drawn),-3.1%
Cc1cn2nnc(C(=O)N3CCC(C(=O)NC4CCCCC4)CC3)c2c(=O)[nH]1,-10.7%
CCc1ccc(Nc2nc(N)nc(CSc3nc4ccccc4s3)n2)cc1,15.1%[5.79 µM]
CC(=O)N[C@H]1CN(S(=O)(=O)c2ccc(C)c(F)c2)C[C@@H]1C(C)C,4.1%
Cc1cccc(-c2noc([C@@H]3Cc4nc[nH]c4CN3C(=O)CC(C)(C)CC(=O)O)n2)c1,i
COc1ccc(C)cc1NC(=O)C(=O)NCCc1csc2nc(-c3ccccc3F)nn12,16.1%
Cc1c(C(=O)Nc2ccccc2Br)oc2ccc(S(=O)(=O)N3CCCCC3)cc12,20.9%
O=C1NC(=NC2CCCC2)C2(CCCN(Cc3ccccc3)C2)N1c1cc(F)cc(F)c1 (stereo not drawn),-21.7%
